# Assay results taken from PMC11062922 (Nature Chemical Biology, 2023).
# Read-outs that look alike come from different tables or passages of the source.
# Tests used:
# Set-up in all cases: species or system human, MV4-11 + K-562 + COLO205 + SK-N-BE2 + OVCAR-8
# [1] = system: MAP2K5; settings: read-out: apparent Kd, n = 1
# [2] = system: DDR1; settings: read-out: apparent Kd, compound concentrations: 100 nM and 1000 nM (sheet 'Samples'), n = 1
# [3] = system: FLT3; settings: read-out: apparent Kd, n = 1
# [4] = system: TNK2; settings: read-out: apparent Kd, n = 1
# [5] = system: ACAD11; settings: read-out: apparent Kd, n = 1
# [6] = system: ACVR1B; settings: read-out: apparent Kd, compound concentrations: 100 nM and 1000 nM (sheet 'Samples'), n = 1
# [7] = system: ACVR1; settings: read-out: apparent Kd; compound concentrations: 100 nM and 1000 nM (sheet 'Samples'), CATDS: 2.7247604336379499E-2; n = 1
# [8] = system: CSK; settings: read-out: apparent Kd, n = 1
# [9] = system: EGFR; settings: read-out: apparent Kd, compound concentrations: 100 nM and 1000 nM (sheet 'Samples'), n = 1
# [10] = system: FRK; settings: read-out: apparent Kd, compound concentrations: 100 nM and 1000 nM (sheet 'Samples'), n = 1
# [11] = system: SRC; settings: read-out: apparent Kd, compound concentrations: 100 nM and 1000 nM (sheet 'Samples'), n = 1
# [12] = system: LYN; settings: read-out: apparent Kd, compound concentrations: 100 nM and 1000 nM (sheet 'Samples'), n = 1
# [13] = system: EPHA1; settings: read-out: apparent Kd, n = 1
# [14] = system: SIK2; settings: read-out: apparent Kd; compound concentrations: 100 nM and 1000 nM (sheet 'Samples'), CATDS: 1.1089332631068699E-2; n = 1
# [15] = system: ZAK; settings: read-out: apparent Kd, n = 1
# [16] = system: CDK16; settings: read-out: apparent Kd; compound concentrations:100 nM and 1000 nM (sheet 'Samples'); n = 1
# [17] = system: CDKL5; settings: read-out: apparent Kd; compound concentrations:100 nM and 1000 nM (sheet 'Samples'); n = 1
# [18] = system: DYRK1A; settings: read-out: apparent Kd; compound concentrations:100 nM and 1000 nM (sheet 'Samples'); n = 1
# [19] = system: GSK3A; settings: read-out: apparent Kd, n = 1
# [20] = system: GSK3B; settings: read-out: apparent Kd, n = 1
# [21] = compound concentrations:100 nM and 1000 nM (sheet 'Samples')
smiles,measurement,setting,value
COc1cccc(-n2cnc3c(N/N=C/c4ccncc4)ncnc32)c1 [GW813360X],potency estimated from few doses,"[1]; compound concentrations: 100 nM and 1000 nM (sheet 'Samples'), CATDS: 0.129253463235972",2170 nM
CN1CCN(Cc2ccc(NC(=O)Nc3ccc(N(C)c4ccnc(Nc5ccc(CS(C)(=O)=O)cc5)n4)cc3)cc2)CC1.Cl [GW827654A],potency estimated from few doses,[2]; CATDS: 9.0540797508364801E-2,147 nM
same,potency estimated from few doses,"[3]; compound concentrations: 100 nM and 1000 nM (sheet 'Samples'), CATDS: 0.105116266606525",112 nM
same,potency estimated from few doses,"[4]; compound concentrations: 100 nM and 1000 nM (sheet 'Samples'), CATDS: 6.4241949787580299E-2",295 nM
O=S(=O)(CCOCc1ccc(-c2ccc3ncnc(Nc4ccc(OCc5cccc(F)c5)c(Cl)c4)c3c2)o1)c1ccccc1 [GW615311X],potency estimated from few doses,"[5]; compound concentrations: 100 nM and 1000 nM (sheet 'Samples'), CATDS: 2.2498747845654098E-2",2280 nM
same,potency estimated from few doses,[6]; CATDS: 3.6359113991721197E-2,818 nM
same,potency estimated from few doses,[7],1430 nM
same,potency estimated from few doses,"[8]; compound concentrations: 100 nM and 1000 nM (sheet 'Samples'), CATDS: 2.6624527430589399E-2",1510 nM
same,potency estimated from few doses,[9]; CATDS: 3.2602064025644098E-2,997 nM
same,potency estimated from few doses,[10]; CATDS: 2.9445586686104801E-2,1220 nM
same,potency estimated from few doses,[11]; CATDS: 2.9038399213399499E-2,1250 nM
NS(=O)(=O)CCc1cccc(Nc2nccc(-c3c(-c4cccc(NC(=O)c5c(F)cccc5F)c4)nn4ccccc34)n2)c1 [GSK336735A],potency estimated from few doses,"[8]; compound concentrations: 100 nM and 1000 nM (sheet 'Samples'), CATDS: 5.7355343721703998E-2",1220 nM
same,potency estimated from few doses,[2]; CATDS: 5.2826618660154298E-2,1570 nM
same,potency estimated from few doses,[9]; CATDS: 5.3399275908321601E-2,1520 nM
same,potency estimated from few doses,[12]; CATDS: 7.1175193729883096E-2,720 nM
COc1cc2ncn(-c3cc(OCc4cccs4)c(C(N)=O)s3)c2cc1OC [GSK312948A],potency estimated from few doses,[5]; [21],766 nM
same,potency estimated from few doses,[1]; [21],461 nM
CN1CCc2ccc(Nc3nccc(-c4c(-c5cccc(NC(=O)c6c(F)cccc6F)c5)nc5ccccn45)n3)cc2C1.Cl [GSK1010829B],potency estimated from few doses,"[8]; compound concentrations: 100 nM and 1000 nM (sheet 'Samples'), CATDS: 3.4286589805654001E-2",1380 nM
same,potency estimated from few doses,[2]; CATDS: 3.8396909039531198E-2,1010 nM
same,potency estimated from few doses,[9]; CATDS: 3.29518195590447E-2,1570 nM
same,potency estimated from few doses,[10]; CATDS: 4.3093308654231798E-2,770 nM
same,potency estimated from few doses,[12]; CATDS: 6.0028262979631E-2,403 nM
same,potency estimated from few doses,[11]; CATDS: 5.29363400907749E-2,505 nM
CNC(=O)c1ccccc1Nc1nc(Nc2cccc(CS(C)(=O)=O)c2)ncc1C.O=CO [GSK1520489A],potency estimated from few doses,[6]; CATDS: 1.2545717700139699E-2,511 nM
same,potency estimated from few doses,[2]; CATDS: 1.3625362720769099E-2,389 nM
same,potency estimated from few doses,[9]; CATDS: 1.37119506592154E-2,382 nM
same,potency estimated from few doses,"[13]; compound concentrations: 100 nM and 1000 nM (sheet 'Samples'), CATDS: 4.9501189051371401E-2",23.8 nM
same,potency estimated from few doses,"[3]; compound concentrations: 100 nM and 1000 nM (sheet 'Samples'), CATDS: 1.2283454590930699E-2",550 nM
same,potency estimated from few doses,[10]; CATDS: 1.0457896251618699E-2,1050 nM
same,potency estimated from few doses,[12]; CATDS: 1.17680848685595E-2,643 nM
same,potency estimated from few doses,[14],813 nM
same,potency estimated from few doses,[11]; CATDS: 1.1920002971419799E-2,613 nM
c1ccc(Oc2ccc(Nc3ccnc4cc(-c5ccc(CN6CCCCC6)o5)ccc34)cc2)nc1 [GW567143X],potency estimated from few doses,"[13]; compound concentrations: 100 nM and 1000 nM (sheet 'Samples'), CATDS: 6.2167566437911E-2",315 nM
same,potency estimated from few doses,"[3]; compound concentrations: 100 nM and 1000 nM (sheet 'Samples'), CATDS: 0.15169843184363399",60.9 nM
same,potency estimated from few doses,[10]; CATDS: 3.9738345055864897E-2,1100 nM
same,potency estimated from few doses,[12]; CATDS: 4.1336056970238899E-2,956 nM
same,potency estimated from few doses,"[1]; compound concentrations: 100 nM and 1000 nM (sheet 'Samples'), CATDS: 0.10658346724576",108 nM
same,potency estimated from few doses,[11]; CATDS: 5.3011588623511699E-2,464 nM
same,potency estimated from few doses,"[4]; compound concentrations: 100 nM and 1000 nM (sheet 'Samples'), CATDS: 3.98580587888741E-2",1080 nM
same,potency estimated from few doses,"[15]; compound concentrations: 100 nM and 1000 nM (sheet 'Samples'), CATDS: 3.3669776805855603E-2",2210 nM
Cc1ccc(O)cc1Nc1ccnc2ccc(C(C)(C)C)cc12 [GW856805X],potency estimated from few doses,"[13]; compound concentrations: 100 nM and 1000 nM (sheet 'Samples'), CATDS: 0.48562635988047498",1.03 nM
same,potency estimated from few doses,[10]; CATDS: 5.5452484233419301E-2,44.2 nM
CC(C)c1nc(-c2ccc(F)c(NS(=O)(=O)c3c(F)cccc3F)c2)c(-c2ccnc(Nc3ccc(N4CCOCC4)nc3)n2)s1 [GSK1804250A],potency estimated from few doses,[16],1890 nM
same,potency estimated from few doses,[17],984 nM
same,potency estimated from few doses,[8]; [21],442 nM
same,potency estimated from few doses,[13]; [21],548 nM
same,potency estimated from few doses,[4]; [21],232 nM
same,potency estimated from few doses,[15]; [21],1410 nM
N#Cc1cccc(Nc2nccc(-c3cnn4ncccc34)n2)c1 [GW778894X],potency estimated from few doses,[5]; [21],228 nM
same,potency estimated from few doses,[16],13 nM
same,potency estimated from few doses,[17],6.82 nM
same,potency estimated from few doses,[18],35.9 nM
same,potency estimated from few doses,[3]; [21],137 nM
same,potency estimated from few doses,[19]; [21],28.3 nM
same,potency estimated from few doses,"[20]; compound concentrations: 100 nM and 1000 nM (sheet 'Samples'), CATDS: 5.9931823260346899E-2",21.2 nM
CN(C)Cc1ccc(-c2ccc3c(Nc4ccc(Oc5ccccn5)cc4)ccnc3c2)o1 [GW567148X],potency estimated from few doses,"[8]; compound concentrations: 100 nM and 1000 nM (sheet 'Samples'), CATDS: 1.6993908707239901E-2",1760 nM
same,potency estimated from few doses,"[13]; compound concentrations: 100 nM and 1000 nM (sheet 'Samples'), CATDS: 2.4503846064608301E-2",577 nM
same,potency estimated from few doses,"[3]; compound concentrations: 100 nM and 1000 nM (sheet 'Samples'), CATDS: 2.7806184989220401E-2",433 nM
same,potency estimated from few doses,[10]; CATDS: 2.1087873700944799E-2,850 nM
same,potency estimated from few doses,"[19]; compound concentrations: 100 nM and 1000 nM (sheet 'Samples'), CATDS: 2.2236241466677201E-2",736 nM
same,potency estimated from few doses,"[20]; compound concentrations: 100 nM and 1000 nM (sheet 'Samples'), CATDS: 1.84231194054994E-2",1300 nM
same,potency estimated from few doses,[12]; CATDS: 2.6094910864106001E-2,499 nM
same,potency estimated from few doses,"[1]; compound concentrations: 100 nM and 1000 nM (sheet 'Samples'), CATDS: 0.100463270176777",51.4 nM
same,potency estimated from few doses,[11]; CATDS: 3.3500581656618303E-2,297 nM
same,potency estimated from few doses,"[4]; compound concentrations: 100 nM and 1000 nM (sheet 'Samples'), CATDS: 2.9353794658715598E-2",386 nM
Cn1cc(-c2cnc(N)c3c(-c4ccc5c(c4)CCN5C(=O)Cc4ccccc4)csc23)cn1 [GSK2593074A],potency estimated from few doses,[1]; [21],979 nM
COc1cc2nccc(Nc3ccc(Oc4ccccc4)cc3)c2cc1OC.Cl [GI261656A],potency estimated from few doses,[9]; CATDS: 3.8994788715485701E-2,2360 nM
same,potency estimated from few doses,[10]; CATDS: 5.3958789023196299E-2,470 nM
same,potency estimated from few doses,[12]; CATDS: 7.8976671860543801E-2,160 nM
same,potency estimated from few doses,"[1]; compound concentrations: 100 nM and 1000 nM (sheet 'Samples'), CATDS: 9.9796697062305095E-2",95.6 nM
same,potency estimated from few doses,[11]; CATDS: 5.79534996745752E-2,372 nM
COc1cc2ncn(-c3cc(OCCCc4ccccc4)c(C(N)=O)s3)c2cc1OC [GSK205189A],potency estimated from few doses,[19]; [21],575 nM
same,potency estimated from few doses,[20]; [21],1110 nM
same,potency estimated from few doses,[4]; [21],48.2 nM
